SKKanGAS inh: blocks kanamycin growth of S. pyogenes SKKanGAS strain. BacTiter-Glo, 6 h. inhibition, % at 7.5 µM. 1.3% of 300,000 active;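 active = mean replicate score, as percent of positive control median, at least 50; inconclusive = mean below 50 but one replicate at or above 50; inactive = mean and every replicate below 50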;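 also: strain carries kanamycin resistance gene driven by streptokinase promoter and grows in 40 µg/ml kanamycin; loss of luminescence reflects streptokinase promoter inhibition or plain growth inhibition; 0% = median of DMSO wells and 100% = positive control at its reference dose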
CSC inhib: cancer stem cell inhibition | cancer stem cell-like cells viability, luminescence | inhibition, % at 7.5 µM | 1.1% of 300,000 active | AID 2717; in the data active = inhibition above about 75%; inconclusive = no clear call, values can overlap the other calls; tested in HMLE shEcad cells
IEC-6 tox: IEC-6 cytotoxicity, counter-screen for KLF5 inhibitors; luminescence viability; inhibition, % at 5 µM; 0.78% of 290,000 active; in the data active = inhibition above about 22%;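 also: 0% = plate median of test compound wells and 100% = cytotoxic reference compound wells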
aSyn 5UTR inh: 5' untranslated region of α-synuclein, MLPCN primary screen | alpha-synuclein 5'UTR reporter, inhibitor activity | inhibition, % (tested at 7.5 µM) | 0.82% of 300,000 active | AID 1813; in the data active = inhibition above about 60%; inconclusive = no clear call, values can overlap the other calls;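 also: H4 neuroglioblastoma cells stably carrying SNCA 5'UTR luciferase fusion; 0% = DMSO wells and 100% = positive control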
KLF5 inh: kruppel-like factor 5 inhibition. inhibition, % at 5 µM. 0.23% of 290,000 active. AID 1700. DLD-1 KLF5 promoter-luciferase reporter, luminescence;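 active = inhibition above a per-plate limit of that plate's mean compound inhibition plus 3 SD, cut at about 60% in these data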;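 also: 0% = DMSO wells and 100% = LY294002 at 200 µM; higher means less KLF5 promoter-driven luciferase light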
Active calls of the source: *; ? = inconclusive; / = not tested or not shown. Most compounds without a hit are left out; they make up all but 3% or so of the library.

SMILES | SKKanGAS inh | CSC inhib | IEC-6 tox | aSyn 5UTR inh | KLF5 inh
O=[N+]([O-])c1nn(-c2ccc3c(c2)OCCO3)n(O)c1=Nc1ccc(Cl)cc1 | 17 | 18 | -11 | 12 | 21
CCOc1cc(C(c2c(C)[nH][nH]c2=O)c2c(C)[nH][nH]c2=O)ccc1OCc1ccc([N+](=O)[O-])cc1 | -2 | 1 | 2 | -10 | -7
Cc1cc(C(=O)N/N=C/c2cccc(OC(=O)c3cccc(Br)c3)c2)n[nH]1 | / | -2 | -5 | / | -31
O=C(C1CCC1)N1CCN(c2ccc(Cl)cc2)CC1 | -2 | -7 | 0 | -60 | -51
C=C[C@]1(C)C[C@@H](OC(=O)CSCCN(CC)CC)[C@]2(C)C(C)CC[C@]3(CCC(=O)[C@H]32)[C@@H](C)[C@@H]1O (stereo not given in full) | 104* | -3 | / | 2 | /
COC(=O)c1cc2nc(-c3ccccc3)cc(C)n2n1 | -6 | -7 | 1 | 10 | -13
COc1ccc(OCC(O)Cn2cnc(-c3ccc(Br)cc3)c2)cc1 (stereo not given) | -1 | 0 | -1 | 15 | -9
COc1ccc(C(=O)Nc2ccc(Cl)c(S(=O)(=O)Nc3ccccc3OC)c2)cc1 | 15 | 9 | 2 | 11 | 6
C=CCn1c(SCc2c(C)noc2C)nc2sc3c(c2c1=O)CCCC3 | 60* | 48 | 0 | 30 | 13
S=C(c1ccc(-c2ccccc2)cc1)N1CCOCC1 | 7 | -2 | -9 | 64* | -35
CN1CCN(c2c(F)cc3c(=O)c(C(=O)O)cn4c3c2OCN4C)CC1 | 104* | -6 | 3 | -20 | 6
C=CCn1c(SCc2c(C)noc2C)nc2cc(C(=O)O)ccc2c1=O | 8 | 51 | 1 | 0 | -6
Cc1ccc(C(=O)Nc2ccc3c(c2)CCC3)o1 | 3 | 11 | 7 | -134 | -203
CC1CCN(c2ccccc2NC(=O)c2ccc([N+](=O)[O-])o2)CC1 | -9 | / | 5 | -10 | -6
CCCN1CCc2c(sc(NC(=O)c3ccc(S(=O)(=O)N4CCN(C(=O)OCC)CC4)cc3)c2C(N)=O)C1 | 57* | -8 | -1 | 6 | -20
O=c1ccc(C(F)(F)F)cn1Cc1cc(=O)n2ccsc2n1 | 0 | 0 | -6 | -27 | 4
Cn1c(SCC(=O)Nc2ccccc2)nnc1-c1ccc2nonc2c1 | -4 | -5 | 6 | -14 | -1
Cc1nc(N2CCc3ccccc3C2)[nH]c(=O)c1Cc1ccccc1 | 22 | 1 | 0 | -28 | -14
COc1ccc2nc(C)cc(N/N=C/c3cccc(OC)c3O)c2c1 | 12 | 1 | -4 | 100* | 3
O=C(Nc1cccnc1)C1CC(=O)N(c2ccc(F)cc2)C1 (stereo not given) | 0 | -14 | 3 | -6 | -13
Cc1ccc(C(NC(=O)NC(C)c2ccccc2)C(Cl)(Cl)Cl)cc1F (stereo not given) | 57* | -1 | -1 | 47 | -33
C[C@H](CO)N1C[C@H](C)[C@@H](CN(C)S(=O)(=O)c2ccc(F)cc2)Oc2ccc(NC(=O)Nc3ccc(C(F)(F)F)cc3)cc2C1=O | / | 87* | / | / | /
Oc1ccc(N=Nc2ccc3c(c2)OCO3)c2ccccc12 | 88* | 140* | 1 | 8 | 23
N#CC1=C(N)NC(SCc2ccccc2)=C(C#N)C12CCCC2 | 14 | 78* | 2 | -26 | 5
Cc1ccc(CNC(=O)c2ccc([N+](=O)[O-])o2)cc1 | 56* | -6 | 13 | -70 | 1
SMILES | SKKanGAS inh | CSC inhib | IEC-6 tox | aSyn 5UTR inh | KLF5 inh
CN(C)CCCN(C(=O)c1ccc(S(=O)(=O)N2CCc3ccccc32)cc1)c1nc2ccc(F)cc2s1 | 7 | -4 | -7 | 1 | 5
CCOc1ccccc1-n1c(CN2CCN(C(=O)c3ccco3)CC2)nc2ccccc2c1=O | 5 | 61 | 1 | 111* | -7
Cc1cc(C(=O)NNC(=O)c2ccc(Cl)c(S(N)(=O)=O)c2)c(C)o1 | / | -13 | / | / | /
CCCC(=O)NC(c1ccc2c(c1)OCO2)c1cc(Cl)c2cccnc2c1O (stereo not given) | 62* | 113* | -9 | 80* | 15
CCC1(C)Cc2ccccc2-c2nc(NN)[nH]c(=O)c21 (stereo not given) | 7 | -3 | -3 | -6 | 10
O=C(Nc1nnc(-c2ccc(Cl)cc2)o1)c1cccc(N2C(=O)CCC2=O)c1 | 70* | 5 | 0 | 9 | 1
CC1CCCCN1CCCNC(=O)CN1C(=O)c2cccnc2Oc2ccccc21 (stereo not given) | -4 | -9 | 2 | -4 | 9
CC(C)/C(=N/Nc1ccccc1[N+](=O)[O-])c1ccccc1 | 56* | 46 | 2 | -86 | -29
C=CC[n+]1ccc(/C=C2\C=Cc3cc(C)ccc3N2CC)c2ccccc21 | / | / | 39* | / | 4
COc1ccccc1/C=N/Nc1nncc2ccccc12 | -2 | 0 | 6 | -132 | -57
CCOCCCNC(=O)c1ccc(-n2c(=S)[nH]c3ccccc3c2=O)cc1 | 0 | -2 | 2 | 10 | -9
